Only some compounds are listed: those with a hit (about 4.8% of all), similar ones and a draw of the others.
hcDAF-12 act – activators of H. contortus DAF-12 nuclear receptor; HEK293 hcDAF-12 lit1-tk-luc reporter, luminescence; 0% DMSO, 100% Δ7-dafachronic acid; activation, % at 6.8 µM; 370,000 tested, 1.4% active;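 active = activation above the mean of all tested compounds plus 3 SD, cut at about 5.5% in these data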;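 note: 100% = response to 3 µM Δ7-dafachronic acid high control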
DAX1 inh-1 – inhibits human nuclear receptor DAX1 | HEK293 Gal4-DAX1 luciferase reporter, luminescence | P51843 | 340,000 tested, 0.99% active | inhibition, % at 6.75 µM;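 active = inhibition above the mean over all tested compounds plus 3 SD, cut at about 4.2% in these data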;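 note: 0% = DAX1-transfected cells with DMSO and 100% = empty-vector control cells with DMSO; inhibition shows as a rise in luminescence from relieved DAX1 repression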
Target sequence (P51843 207-470 limits assumed): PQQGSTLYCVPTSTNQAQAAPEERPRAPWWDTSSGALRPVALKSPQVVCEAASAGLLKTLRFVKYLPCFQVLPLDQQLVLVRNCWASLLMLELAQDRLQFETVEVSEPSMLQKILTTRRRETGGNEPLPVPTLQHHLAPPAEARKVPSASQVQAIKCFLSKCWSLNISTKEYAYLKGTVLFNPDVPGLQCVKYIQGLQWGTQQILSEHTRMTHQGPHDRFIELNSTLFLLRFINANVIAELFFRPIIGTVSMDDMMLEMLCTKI
DAX1 inh-2 – inhibitors of DAX1 repression of SF-1 activated StAR promoter; 370,000 tested, 1.1% active; HEK293T StAR-luciferase reporter, SF-1/DAX-1 repression relief; inhibition, % at 6.8 µM; AID 652010;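 active = inhibition above the mean over all tested compounds plus 3 SD, cut at about 3.6% in these data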;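 note: 0% = DAX-1 cells with DMSO and 100% = cells lacking DAX-1 with DMSO; higher inhibition means more luminescence from relief of DAX-1 repression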
SMARCA2 act – activators of SMARCA2 function; MG213 cells, MMTV-luciferase reporter, dexamethasone, overnight; activation, % at 9.1 µM; 370,000 tested, 1% active; in the data active = activation above about 7.8%;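 note: 0% = vehicle wells and 100% = reference activator wells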
hgDAF12 agonist – hgDAF-12 agonism, primary luciferase screen; HEK293 GAL4-hgDAF12 UAS-luciferase reporter, agonist luminescence; normalized to butyrate control; activation, % at 6.8 µM; 370,000 tested, 1.8% active;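 active = activation above a cutoff set at the mean of all screened compounds plus 3 SD, cut at about 10% in these data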;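 note: 0% = DMSO wells and 100% = sodium butyrate wells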
ssDAF12 agonist – S. stercoralis DAF-12 activation, primary screen. HEK293 ssDAF-12/GRIP1 lit1-tk-luc reporter, luminescence; % of 3 µM dafachronic acid response. AID 652126. 370,000 tested, 1% active. activation, % at 6.8 µM;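 active = activation above the mean over all tested compounds plus 3 SD, cut at about 0.9% in these data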;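 note: 0% = DMSO-only wells and 100% = 3 µM delta7-dafachronic acid wells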
Starred values were filed as active, the others as inactive; x = no result shown.

SMILES	hcDAF-12 act	DAX1 inh-1	DAX1 inh-2	SMARCA2 act	hgDAF12 agonist	ssDAF12 agonist
COc1ccc(C(=O)O/N=C2\C(=O)N(C)c3ccccc32)cc1	1.1	1.3	0.5	-3.5	0.7	-0.3
Cc1cc(C)c(C#N)c(SCC(=O)Nc2cc(C)on2)n1	2.9	1.7	3.4	3.2	10.5*	-0.3
O=[N+]([O-])c1ccc(CSc2nc3ccccc3[nH]2)cc1	5.4	0.2	1.3	4.4	6.5	0.5
C/C(CC(=O)Nc1ccc2c(c1)OCCO2)=N\NC(=O)c1cccc(O)c1	1.0	6.4*	1.0	5.3	4.7	-0.5
CCCCNC(=O)C1CCCN1C(=O)Nc1cc(C)cc(C)c1 (stereo not drawn)	0.3	x	1.4	-1.2	-1.9	-0.6
C=CCN(Cc1ccc2c(c1)OCO2)C(C#CCCCC)C(C)C (stereo not drawn)	-1.8	x	x	x	-0.5	-1.2
CC1CCC2(CC1)CCC2NCc1ccc(Cl)c(Cl)c1 (stereo not drawn)	-1.4	x	x	x	0.9	-1.1
Cc1cc(NS(=O)(=O)c2ccc(NC(=O)/C=C/c3ccc(Br)cc3)cc2)no1	-0.9	-0.1	4.5*	-0.4	0.3	-0.8
COc1ccc(C(=O)CNc2ccc3ccccc3c2)cc1	5.9*	x	0.2	4.9	8.8	0.3
O=C(Nc1ccc(Cl)c(Cl)c1)c1ccccc1	2.0	3.4	-0.3	3.2	2.7	-0.4
O=[N+]([O-])c1ccccc1/C=C/C=N/N1CCCCC1	5.4	7.3*	3.3	4.5	10.9*	0.1
COc1cccc(CNC(=O)[C@H]2CCCN2C(=O)[C@H]2CCCN2C(=O)N2CCCCC2)c1	-0.9	x	0.4	-1.0	1.7	-0.3
O=[N+]([O-])c1cccc(C=NN2CCCCCC2)c1	2.6	1.4	1.5	1.2	10.6*	-1.0
O=C(Nc1ccc(Oc2ccccc2)nc1)C1CCCCN1Cc1ccc(O)cc1 (stereo not drawn)	2.6	1.1	3.9*	2.4	4.9	-0.1
CCc1cccc(NC(=S)N(CCN(C)C)C(C)c2ccncc2)c1 (stereo not drawn)	0.0	0.5	0.1	-1.9	-0.2	-0.8
CCCN1CCCCC(NC(=O)c2ccc(F)c(F)c2)C1=O (stereo not drawn)	1.2	x	0.5	-0.8	-0.4	-1.2
O=C(N/N=C/c1ccc(OC(=O)c2ccccc2Br)cc1)c1ccccn1	5.2	0.5	5.8*	3.0	10.1	-0.3
O=C(Nc1nc2ccccc2[nH]1)c1ccccc1O	4.5	1.4	1.6	6.2	11.4*	1.2*
COC(=O)[C@@]12C[C@@H](CC(=O)NCCCN3CCCC3=O)C(=O)N(CCc3ccc(OC)c(OC)c3)C1=CCC(C)(C)C2	0.6	x	3.8*	-0.2	-3.7	-0.9
O=C(Nc1nc(Cc2ccccc2)c(Cc2ccccc2)n1Cc1ccccc1)c1ccccc1	-0.9	x	0.3	-3.0	-1.4	-1.3
COCCNC(=S)N(C)[C@H]1C[C@H]2c3[nH]c4c(-c5ccccc5)cccc4c3CCN2C[C@H]1[C@H](C)O	-2.2	x	0.7	4.1	-1.5	-0.7
CCOc1cc(C(=O)NCCOC)cc(OCC)c1OCC	2.1	0.2	-0.2	2.0	1.6	1.5*
COc1cc(OC)nc(C(NC(=O)C2CCN(Cc3ccc(N(C)C)cc3)CC2)c2ccc(F)cc2)n1 (stereo not drawn)	-1.4	x	0.2	2.4	-1.9	-0.7
CCOc1ccc(NC(=S)NC(=O)c2c(Cl)c(C)nn2C)c([N+](=O)[O-])c1	0.1	-1.9	0.8	1.0	0.2	-0.7
COc1cc(C(=O)N=c2sc3c(C)ccc(OC)c3n2C)cc(OC)c1OC	1.1	-0.1	0.6	-3.0	-2.8	-1.6
SMILES	hcDAF-12 act	DAX1 inh-1	DAX1 inh-2	SMARCA2 act	hgDAF12 agonist	ssDAF12 agonist
O=c1cc(CN2CCN(c3cccc(C(F)(F)F)c3)CC2)nc2sccn12	1.4	x	-0.5	-4.2	1.1	-1.2
Cc1ccc(NC(=O)c2csc(-c3ccccc3)c2C)cc1	2.9	0.1	4.3*	-2.5	6.1	-0.8
N#Cc1cccc(NC(=O)OCCN2C(=O)CCC23CCC(c2ccccc2)CC3)c1 (stereo not drawn)	-2.2	x	-0.3	-3.9	-0.4	-1.8
Nc1nc(COC(=O)c2ccco2)nc(Nc2ccccc2)n1	-0.9	3.7	1.6	1.7	3.3	-0.7
Cc1ccc(COn2c(-c3ccc(Cl)cc3)nc3ccc([N+](=O)[O-])cc32)cc1	2.1	4.7*	2.7	8.2*	10.4	1.1*
COc1ccc(C2=NN(CN3C(=O)C(=O)c4ccccc43)C(c3ccc(OC)cc3)C2)cc1 (stereo not drawn)	1.2	-0.1	0.0	5.9	11.1*	-1.3
CC(C)NC(=O)Nc1ccc2c(c1)C(=O)N([C@H](C)CO)C[C@H](C)[C@@H](CN(C)C(=O)Nc1ccc(C(F)(F)F)cc1)O2	0.8	4.5*	0.4	-2.6	0.8	-0.4
O=C(CNC(=O)c1ccccc1Cl)c1ccccc1	1.9	3.6	1.0	5.0	12.5*	-0.1
COC(=O)[C@]12C[C@H](CC(=O)N3CCOCC3)C(=O)N(Cc3ccco3)C1=C[C@H](COCc1ccccc1)O[C@@H]2C	1.8	x	-0.7	2.6	-3.5	-0.5
COc1ccc(/C=C/S(=O)(=O)NCCc2ccccc2)c(CNC(=O)OC(C)(C)C)c1	-1.5	x	-0.8	-3.5	3.5	-1.0
CCOc1ccccc1N(C(=O)Nc1cccc(Cl)c1)C1=NC(C)CS1 (stereo not drawn)	-3.4	4.5*	-0.6	-0.6	0.8	-2.0
O=C(CC1NCCc2ccccc21)Nc1ccccc1 (stereo not drawn)	5.3	1.8	1.5	-1.8	2.8	0.9*
Cc1ccc(NC(=O)Cc2cccc(OC(F)F)c2)c(S(=O)(=O)N2CCOCC2)c1	-0.6	x	-1.0	-6.4	-0.3	-1.6
COCCCNC(=O)c1cc2c(-c3ccc(Cl)cc3)nn(C)c2s1	4.2	1.5	0.0	-1.0	-0.2	-0.5
C=C(C)Cn1c(SCC)nc2ccccc2c1=O	0.3	-1.5	0.2	2.0	1.3	-1.0
COc1ccccc1NC(=O)C(=O)N/N=C/c1cccs1	6.2*	0.7	1.2	4.5	7.8	-0.6
CCOC(=O)c1c(CN2CCC(C)CC2)n(C)c2cc(Br)c(OC)cc12	0.7	4.9*	0.1	-3.1	-1.7	-1.5
CCOc1ccc(CC(=O)C2C(=O)CC(C)(C)CC2=O)cc1OCC	0.0	4.4*	0.6	-3.0	-0.7	-0.1
